Only a selection was taken, and hits are over-represented in it overall.
ClpP mod – qHTS Assay for Activators of ClpP. ATP-dependent Clp protease proteolytic subunit (Bacillus subtilis (strain 168)), P80244. 340,000 compounds, 1.9% hits. purified B. subtilis ClpP, FRET peptide cleavage, 20 min. Potency, µM (highest dose often 57.5 µM); active = well fitted falling curve with a large enough effect; inconclusive = small, poorly fitted or top-dose-only effect; inactive = no such curve, though single readings can be large or run the other way; note: the source files actives as falling curves though it sought activators and does not explain the sign; nearly all actives have a fitted effect of over 65% in size
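Buffer: 100 mM Tris/HCl pH8, 100 mM KCl, 0.05% low protease BSA, 2.5% glycerol, 0.01% Tween-20. ClpP 10 microg/mL final; 20 min RT; delta FRET normalized to ADEP and DMSO controls.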
MBNL1 CUG block – blocks human MBNL1 binding to CUG repeat RNA; Q9NR56; TR-FRET MBNL1-His/biotin-(CUG)12 binding, 665/545 ratio; Potency, µM (doses to about 57.5 µM), usual class: inhibitors; 280,000 compounds, 0.036% hits; AID 2675; active = well fitted inhibition curve with a large enough effect in the signal ratio, with a control signal flat, not every such curve was filed as active; inconclusive = small, poorly fitted or top-dose-only effect, or effect the other way, or a change in a side signal; inactive = no such curve, though single readings can be large or run the other way; the % refers to the signal ratio
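TR-FRET between His-tagged MBNL1 and biotin-(CUG)12 RNA, detected with Tb anti-His antibody (0.055 ng/ul) and streptavidin-XL665 (5 nM), 60 min at room temperature. Compounds titrated 92 nM to 58 uM; 665/545 nm ratio normalized to buffer and complex controls.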
CBFb RUNX1 block – blocks binding between human CBF-beta and RUNX1; Q01196+Q13951; AlphaScreen CBFb-His/RUNX1-biotin binding, biochemical; Potency, µM (highest dose often 59.8 µM), usual class: inhibitors; 230,000 tested, under 10 active; AID 1477; active = well fitted curve in the direction sought with a large enough effect; inconclusive = small, poorly fitted or top-dose-only effect, or effect the other way, or another doubt; inactive = no such curve, though single readings can be large or run the other way
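AlphaScreen proximity signal reports loss of binding between His-tagged CBF-beta and biotin-labelled RUNX1, each at 30 nM. Proteins are pre-associated for 20 minutes, compounds added for 15 minutes, then beads for 90 minutes, all at ambient temperature.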
Rango dissoc inh – inhibitors of RanGTP-induced Rango-importin beta complex dissociation | O95149+P62826 | Biochemical FRET Rango-importin beta, RanGTP-induced dissociation | Potency, µM (titrated, usually from 46.1 µM) | 340,000 compounds, 0.071% hits | AID 540253; note: nearly all actives have a fitted effect of over 45% in size
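Recombinant Rango FRET biosensor (EYFP–snurportin 1 IBB–cerulean CFP10) at 0.1 uM premixed with 0.25 uM importin beta in PBS, 1 mM DTT, 0.02% Tween-20, 0.1% BSA. Compound added 5 min; RanGTP-RCC1 (0.6 uM Ran, 2 mM GTP, 0.2 uM RCC1) then triggers release, read at 45 min.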
Rango-impB inh – inhibitors of Rango-importin beta complex formation; AID 540263; Rango CFP/YFP FRET sensor + importin beta, 45 min; Q14974; 340,000 compounds, 0.031% hits; Potency, µM (series often up to 92.2 µM); note: nearly all actives have a fitted effect of over 15% in size
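Inhibition scored from the CFP 486 nm/YFP 530 nm FRET ratio 45 min after adding 0.125 microM importin beta to 50 nM Rango biosensor preincubated 5 min with compound (room temperature, PBS with DTT, Tween-20, BSA). No-importin wells as positive control.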
Hits are given with their value; [ ] = remark or other dose. Unless noted, calls come from the whole dose curve.

For COc1cc2c(cc1NC(=O)c1ccc3c(c1)OCO3)oc1ccccc12 the results were ClpP mod 31.6µM, MBNL1 CUG block inactive, CBFb RUNX1 block inconclusive, Rango dissoc inh inactive and Rango-impB inh inactive.
For Cc1cc(C(F)(F)F)c2c(C)nn(-c3ccccc3)c2n1 the results were ClpP mod 28.2µM, Rango dissoc inh inactive and Rango-impB inh inactive.
`CCN(CC)CCN(C(=O)c1ccco1)c1nc2cc(C)cc(C)c2s1` gave ClpP mod inactive.
For COc1ccc(-c2nc(CS(=O)CC(=O)NCCc3ccc(C)cc3)c(C)o2)cc1OC (stereo unspecified) the results were ClpP mod inactive, MBNL1 CUG block inactive, Rango dissoc inh inactive and Rango-impB inh inactive.
`CCCNC(=O)CCCN1C(=O)CCn2nc(-c3cccn3C)cc21` gave ClpP mod inactive.
CCCC(=O)NCCc1cc2cc(C)c(C)cc2[nH]c1=O was read as ClpP mod 25.1µM, MBNL1 CUG block inactive, CBFb RUNX1 block inactive, Rango dissoc inh inactive and Rango-impB inh inactive.
For C=C(c1ccccc1O)n1ccnc1 the results were ClpP mod 13µM, MBNL1 CUG block inactive, Rango dissoc inh inactive and Rango-impB inh inactive.
For O=C(c1ccc(=O)oc1)N1CCOCC1 the results were ClpP mod 32µM, MBNL1 CUG block inactive, CBFb RUNX1 block inactive, Rango dissoc inh inactive and Rango-impB inh inactive.
Screening Nc1ccc2c(c1)C(=O)N(CCCCCC(=O)O)C2 returned ClpP mod 16µM, MBNL1 CUG block inactive, CBFb RUNX1 block inactive, Rango dissoc inh inactive and Rango-impB inh inactive.
For COc1ccc(C(=O)c2sc(NC(C)C)nc2N)cc1OC the results were ClpP mod 25µM, MBNL1 CUG block inactive, CBFb RUNX1 block inactive, Rango dissoc inh inactive and Rango-impB inh inactive.
Screening O=C(O)c1ccccc1-c1nc(-c2ccccc2)c(-c2ccccc2)[nH]1 returned MBNL1 CUG block inactive, CBFb RUNX1 block inactive, Rango dissoc inh inactive and Rango-impB inh inactive.
O=C(CN1C(=O)c2cccc3cccc1c23)NCC1CCCO1 (stereo unspecified) was read as ClpP mod 25µM, MBNL1 CUG block inconclusive, CBFb RUNX1 block inactive, Rango dissoc inh inactive and Rango-impB inh inconclusive.
Screening Cc1cccc(N(C)c2nc3ccc(C(=O)c4ccccc4)cc3n3c(C)nnc23)c1 returned ClpP mod inactive.
Screening NCC(=O)N[C@@H](CCCN=C(N)N)C(=O)NCC(=O)N[C@@H](CC(=O)O)C(=O)N[C@@H](CO)C(=O)N1CCC[C@H]1C(=O)O returned CBFb RUNX1 block inactive.
CCN1CCN(c2nc(NCCO)c3ccccc3n2)CC1 was read as ClpP mod inactive, MBNL1 CUG block inactive, Rango dissoc inh inactive and Rango-impB inh inactive.
O=C(c1ccc2c(c1)N(Cc1ccc(F)cc1)C(=O)c1ccccc1S2(=O)=O)N1CCC(Cc2ccccc2)CC1 was read as ClpP mod inactive.
For Cc1ccc(-c2cc3ccccc3nc2N2CCOCC2)cc1 the results were MBNL1 CUG block inactive, CBFb RUNX1 block inconclusive, Rango dissoc inh inactive and Rango-impB inh inactive.
Screening CCCCC(=O)NCCc1cc2ccc(OC)cc2[nH]c1=O returned ClpP mod 25.1µM, MBNL1 CUG block inactive, CBFb RUNX1 block inactive, Rango dissoc inh inactive and Rango-impB inh inactive.
For COc1cc(NC(=O)CCc2c(C)nn(-c3ccc4nncn4n3)c2C)cc(OC)c1OC the results were ClpP mod inactive.
Screening COc1ccc(C(CNC(=O)CSc2ccc(Br)cc2)N2CCOCC2)cc1 (stereo unspecified) returned Rango dissoc inh inactive and Rango-impB inh inactive.
Screening CCN(CC)CCCNC(=O)c1cc2c(-c3cccc(OC)c3)nn(C)c2s1 returned ClpP mod inactive, MBNL1 CUG block inactive, Rango dissoc inh inactive and Rango-impB inh inactive.
Screening COc1ccc(C(=O)Cc2nnc(C)s2)cc1 returned ClpP mod 20µM, MBNL1 CUG block inactive[11.5 µM], CBFb RUNX1 block inactive, Rango dissoc inh inactive and Rango-impB inh inactive.
c1ccc(-c2cc3ccccc3nc2N2CCCC2)cc1 was read as ClpP mod 28µM, MBNL1 CUG block inactive, CBFb RUNX1 block inconclusive, Rango dissoc inh inactive and Rango-impB inh inactive.
`CCc1n[nH]c2c1/C(=N\O)CC(c1ccccc1)C2` (stereo unspecified) gave ClpP mod inactive, MBNL1 CUG block inactive, CBFb RUNX1 block inactive, Rango dissoc inh inactive and Rango-impB inh inactive.
Cc1ccc2c(ccc[n+]2CC(=O)c2ccccc2)c1 was read as ClpP mod 18µM, CBFb RUNX1 block inactive, Rango dissoc inh inactive and Rango-impB inh inconclusive.
COc1cc(/C=C2\C=Cc3ccccc32)cc(OC)c1OC was read as ClpP mod inactive.
OCC1OC(n2ccc3c(SCc4ccccc4)ncnc32)C(O)C1O (stereo unspecified) was read as ClpP mod 35µM, Rango dissoc inh inactive and Rango-impB inh inactive.
For N#Cc1nc(-c2ccc(Cl)cc2)oc1NCc1cccc2c1OCO2 the results were ClpP mod 11.2µM, MBNL1 CUG block inactive, CBFb RUNX1 block inactive, Rango dissoc inh inactive and Rango-impB inh inactive.
For COc1cc(OC)c(NC(=O)c2nnn(Cc3ccc(C)cc3)c2N)cc1Cl the results were ClpP mod inactive.
Screening Cc1ccc(-n2c(=O)c3c4c(sc3n(Cc3cc(=O)n5cc(Cl)ccc5n3)c2=O)CCC4)cc1C returned ClpP mod inactive.
For COc1ccc(NC(=O)C(C)n2nc(-c3cc(C)ccc3C)c3c(c2=O)CCCC3)cc1 (stereo unspecified) the results were ClpP mod inactive.
For CCOc1ccc(OCCC(=O)NNC(=O)c2ccncc2)cc1 the results were ClpP mod 7.9µM, Rango dissoc inh inactive and Rango-impB inh inactive.
Screening COc1cc2c(cc1NC(=O)COC(=O)C(CCSC)NC(=O)c1ccccc1Cl)oc1ccccc12 (stereo unspecified) returned ClpP mod 25µM, CBFb RUNX1 block inactive, Rango dissoc inh inactive and Rango-impB inh inactive.
For Cn1cc(-c2nc3ccccc3[nH]2)c2ccccc21 the results were ClpP mod 28µM, MBNL1 CUG block inactive, CBFb RUNX1 block inactive, Rango dissoc inh inactive and Rango-impB inh inactive.
`COc1cccc(CNC(=O)c2sc3nc[nH]c(=O)c3c2C)c1` gave ClpP mod 40µM.
COc1ccc(NC(=O)C2(C)CCN2Cc2ccc(OC)c3ccccc23)cc1OC (stereo unspecified) was read as ClpP mod inactive.
Cc1ccc2c(c1)c1c(c(=O)n(-c3ccccc3C)c(=O)n1CC(=O)NCc1ccccc1)n2C was read as ClpP mod inactive.
Cc1ccc(-n2nc(CO)c(C(=O)NC(C)c3ccccc3)n2)cc1C (stereo unspecified) was read as ClpP mod 35µM.

Compound activity from PubChem.
